Screens from PubChem.
SENP7 block: SENP7 protease inhibition. Q9BQF6. recombinant SENP7, Z-RLRGG-aminoluciferin luminescence, 40 min. inhibition, % at 5 µM. hit rate 1.5% among 330,000. AID 434973;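 active = inhibition above about 50% at the single test dose, limit read from the data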;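 also: plate controls were DMSO with enzyme for no effect and no enzyme buffer wells for full effect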
Platelet DG rel: modulates dense granule release in human platelets | human platelet-rich plasma, SFLLRN dense granule ATP release, luminescence | inhibition, %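 (compounds screened at 7.5 µM in platelet-rich plasma)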 | hit rate 0.22% among 300,000;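 active = mean replicate score, as percent of positive control, at or above 50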
HSP90 inh: inhibitors of HSP90 luciferase refolding in rabbit reticulocyte lysate; luciferase refolding luminescence, 3 h; inhibition, % at 5.6 µM; hit rate 0.91% among 290,000; AID 1789;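 active = inhibition above the screen-wide mean plus 3 SD, computed separately per campaign, cut at about 16% in these data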;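 also: 0% = DMSO wells and 100% = 60 µM geldanamycin wells; inhibitors lower the luminescence because luciferase stays unfolded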
SENP6 inh: blocks the human protease SENP6; AID 2599; Recombinant SENP6 catalytic domain, aminoluciferin luminescence; inhibition, % at 10 µM; hit rate 1.8% among 330,000;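 active = inhibition above about 50% at the single tested dose, limit read from the data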;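 also: plate controls were DMSO wells with enzyme for no effect and DMSO wells lacking enzyme for full effect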
Target sequence (Q9GZR1 628-1112 limits assumed): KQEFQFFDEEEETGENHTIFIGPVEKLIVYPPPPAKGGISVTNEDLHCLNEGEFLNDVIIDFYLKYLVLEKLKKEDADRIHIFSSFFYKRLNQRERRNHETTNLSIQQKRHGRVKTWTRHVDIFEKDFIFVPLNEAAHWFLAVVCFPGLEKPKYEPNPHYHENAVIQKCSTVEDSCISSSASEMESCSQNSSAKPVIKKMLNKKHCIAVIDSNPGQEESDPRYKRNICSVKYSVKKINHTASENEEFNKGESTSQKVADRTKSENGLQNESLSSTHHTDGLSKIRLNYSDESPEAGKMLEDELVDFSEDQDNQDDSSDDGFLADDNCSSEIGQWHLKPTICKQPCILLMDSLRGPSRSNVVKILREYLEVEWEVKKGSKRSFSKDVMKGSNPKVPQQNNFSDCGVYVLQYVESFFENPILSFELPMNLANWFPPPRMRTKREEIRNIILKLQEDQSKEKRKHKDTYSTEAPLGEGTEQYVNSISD
SENP8 block-1: blocks the human protease SENP8; purified SENP8, Z-RLRGG-aminoluciferin cleavage, luminescence; AID 2540; inhibition, % at 10 µM; hit rate 1.2% among 330,000; in the data active = inhibition above about 50%
SENP8 block-2: inhibitors of human SENP8 protease; inhibition, % at 20 µM; hit rate 0.64% among 360,000; Q96LD8; AID 602440; recombinant SENP8, Nedd8 substrate fluorescence; in the data active = inhibition mostly above about 40%, no sharp cut-off; inactive = mostly below about 27%
SENP8 conf: confirmation of human SENP8 protease inhibitors; shares compounds with SENP8 block-2; inhibition, % at 25 µM; purified SENP8, Nedd8-AMC/pro-Nedd8 cleavage fluorescence, 30 min; hit rate 15% among 1,400; in the data active = inhibition mostly above about 39%, no sharp cut-off; inactive = mostly below about 34%
An asterisk follows results filed as active; ! = a repeat was not active. Rows were chosen to be rich in hits. Some 2.8% of all compounds tested hit in one or more screens of this group.

`CC(=O)Nc1cccc(NC(=O)c2ccc(S(=O)(=O)NCc3ccco3)cc2)c1` gave SENP8 block-2 13.
Screening Brc1ccc(Nc2nc(-c3cccnc3)cs2)cc1 returned SENP7 block 8, Platelet DG rel 7, HSP90 inh 1, SENP6 inh -4, SENP8 block-1 -11 and SENP8 block-2 2.
COc1ccccc1NC(=O)C(C)OC(=O)CCC1CCCCC1 (stereo not given) was read as SENP7 block 1, Platelet DG rel 25, HSP90 inh -3, SENP6 inh -12, SENP8 block-1 -4 and SENP8 block-2 10.
`CCc1nc2c(OCC=C(C)C)cccn2c1N(C)C(=O)c1ccccc1F` gave SENP8 block-2 41* and SENP8 conf 15.
For COC(=O)c1sc2nc(C)cc(C)c2c1N the results were SENP7 block -6, Platelet DG rel 0, HSP90 inh 0, SENP6 inh 5, SENP8 block-1 -11 and SENP8 block-2 -381.
For CCc1ccc(NC(=O)NCCN2CCc3ccccc3C2)cc1 the results were SENP7 block -2, HSP90 inh -1, SENP6 inh 0, SENP8 block-1 -4, SENP8 block-2 45* and SENP8 conf 16.
For COC(=O)CCCC1=CC2=C(c3ccccc3)C(=O)C(C)(OC(=O)C3CCCC3)C(=O)C2=CN1CCCCO (stereo not given) the results were SENP7 block 6, Platelet DG rel 1, SENP6 inh 5, SENP8 block-1 -1, SENP8 block-2 48* and SENP8 conf 66*.
COC(=O)C1SCCN1S(=O)(=O)c1ccc(Cl)cc1 (stereo not given) was read as SENP7 block -3, Platelet DG rel 8, SENP6 inh -2, SENP8 block-1 -11, SENP8 block-2 42* and SENP8 conf 12.
`COc1ccc(CCN2CC(C(=O)N3CCCCCC3)CCC2=O)cc1` (stereo not given) gave SENP7 block 2, Platelet DG rel -2, HSP90 inh -4, SENP6 inh 46, SENP8 block-1 -1 and SENP8 block-2 13.
For Cc1ccc(-c2nc(-c3cccnc3)no2)c(C)c1 the results were SENP7 block 46, Platelet DG rel 0, HSP90 inh -3, SENP6 inh -10, SENP8 block-1 24 and SENP8 block-2 30.
`Cc1cc(C)n(-c2cc(N3CCN(S(=O)(=O)c4ccc(C)c(C)c4)CC3)ccc2[N+](=O)[O-])n1` gave SENP7 block 9, Platelet DG rel -17, HSP90 inh 2, SENP6 inh 7, SENP8 block-1 -2, SENP8 block-2 44* and SENP8 conf 13.
For CC1CCC2(CC1)NC(=O)N(CC(=O)NCCc1ccc(F)cc1)C2=O (stereo not given) the results were SENP7 block 2, SENP6 inh -9, SENP8 block-1 -10 and SENP8 block-2 -6.
Screening O=C1Cc2ccccc2N1c1c(Cl)cccc1Cl returned SENP7 block -4, Platelet DG rel 3, HSP90 inh -6, SENP6 inh 3, SENP8 block-1 -2 and SENP8 block-2 7.
`O=C(CC1Nc2ccccc2NC1=O)Nc1cc(Cl)cc(Cl)c1` (stereo not given) gave SENP7 block -1, Platelet DG rel 4, HSP90 inh 7, SENP6 inh -9, SENP8 block-1 -6 and SENP8 block-2 -301.
For COc1cc(NC(=O)c2cc(C)no2)cc(OC)c1OC the results were SENP7 block 5, Platelet DG rel -9, HSP90 inh -3, SENP6 inh 5, SENP8 block-1 -4 and SENP8 block-2 24.
`CCN(CC)c1ccc(NC(=O)Nc2ccc(C(C)=O)cc2)cc1` gave SENP7 block -2, Platelet DG rel -4, HSP90 inh 0, SENP6 inh 30, SENP8 block-1 -3 and SENP8 block-2 10.
`c1ccc2c(c1)ncn2-c1cncnc1` gave SENP8 block-2 10.
For COCCNC(=O)C1(C)CCCN(C(=O)c2ccccc2)C1 (stereo not given) the results were SENP8 block-2 8.
Screening Cc1ccc(-n2[nH]c(C)c(/C=N/Nc3ccc([N+](=O)[O-])cc3[N+](=O)[O-])c2=O)cc1C returned SENP7 block 5, Platelet DG rel -5, HSP90 inh 7, SENP6 inh -1, SENP8 block-1 9, SENP8 block-2 40* and SENP8 conf 29.
Screening NC(=O)c1ccc(N=Cc2ccc([N+](=O)[O-])s2)cc1 returned HSP90 inh -4, SENP8 block-2 60* and SENP8 conf 95*.
Screening COc1ccc2c3c1OC1CC(O)C=CC31CCN(C)C2 (stereo not given) returned SENP7 block -4, Platelet DG rel 1, HSP90 inh -5, SENP6 inh -6, SENP8 block-1 -8, SENP8 block-2 42*! and SENP8 conf 8.
For CC(=O)Nc1ccc(Nc2ncc([N+](=O)[O-])c(Nc3ccc(NC(C)=O)cc3)n2)cc1 the results were SENP7 block -4, Platelet DG rel 1, HSP90 inh -4, SENP6 inh -5, SENP8 block-1 -4, SENP8 block-2 44* and SENP8 conf 8.
`Cc1noc(C)c1CSCC(=O)Nc1nc2ccccc2s1` gave SENP7 block 5, Platelet DG rel 30, HSP90 inh -1, SENP6 inh -2, SENP8 block-1 -6 and SENP8 block-2 -18.
Screening Cc1cccc(N(C)C(=O)c2cc(S(=O)(=O)N3CCc4ccccc43)cn2C)c1 returned SENP7 block -3, Platelet DG rel 7, HSP90 inh -2, SENP6 inh -4, SENP8 block-1 -4, SENP8 block-2 46* and SENP8 conf -9.
`Cc1ccc(Sc2cc(NCCCO)c([N+](=O)[O-])c3nonc23)cc1` gave SENP7 block 5, Platelet DG rel -57, HSP90 inh 5, SENP6 inh 37, SENP8 block-1 5, SENP8 block-2 44* and SENP8 conf 48*.
O=C(Nc1cc(-c2ccccc2)[nH]n1)c1ccc(Cl)cc1 was read as SENP7 block 67*, Platelet DG rel 2, HSP90 inh -2, SENP6 inh 69*, SENP8 block-1 47, SENP8 block-2 40* and SENP8 conf 2.
For COc1cc(=O)n(C)c2ccccc12 the results were SENP7 block 0, Platelet DG rel -6, HSP90 inh 2, SENP6 inh -19, SENP8 block-1 -11 and SENP8 block-2 1.
Screening CN1CCN(CC(=O)n2c3c(c4ccccc42)CCCC3)CC1 returned SENP7 block 4, Platelet DG rel 7, HSP90 inh 1, SENP6 inh 20, SENP8 block-1 15, SENP8 block-2 44* and SENP8 conf 38.
For O=C(NC(CSSCC(NC(=O)c1ccccc1)C(=O)O)C(=O)O)c1ccccc1 (stereo not given) the results were SENP7 block 9, Platelet DG rel 6, HSP90 inh -3, SENP6 inh -14, SENP8 block-1 -12, SENP8 block-2 63* and SENP8 conf 11.
`CC(=O)c1sc(NC(=O)c2c(F)cccc2F)nc1C` gave SENP7 block 2, Platelet DG rel -1, HSP90 inh 2, SENP6 inh -12, SENP8 block-1 -8 and SENP8 block-2 8.
`Oc1cccc(/C=N/Nc2ccc(Cl)nn2)c1` gave SENP7 block -8, Platelet DG rel -2, HSP90 inh -5, SENP6 inh -14, SENP8 block-1 -20 and SENP8 block-2 -2.
